Measurements taken from the supplement of paper PMC3334620.
In all, about 33,000 sequences were measured (“E-score (-0.5 to 0.5)”: median about -0.021, highest 2% from about 0.32 on). Shown is part of a subset that was picked to be rich in the highest values.

The sequences below were run against T1, Zap1 (UniProt P47043) (assay: PBM E-score (8-mer binding enrichment) (E-score (-0.5 to 0.5)); higher = stronger / more preferred TF binding). Settings: protein concentration: 200 nM; construct: GST-full length.
T1 sequence: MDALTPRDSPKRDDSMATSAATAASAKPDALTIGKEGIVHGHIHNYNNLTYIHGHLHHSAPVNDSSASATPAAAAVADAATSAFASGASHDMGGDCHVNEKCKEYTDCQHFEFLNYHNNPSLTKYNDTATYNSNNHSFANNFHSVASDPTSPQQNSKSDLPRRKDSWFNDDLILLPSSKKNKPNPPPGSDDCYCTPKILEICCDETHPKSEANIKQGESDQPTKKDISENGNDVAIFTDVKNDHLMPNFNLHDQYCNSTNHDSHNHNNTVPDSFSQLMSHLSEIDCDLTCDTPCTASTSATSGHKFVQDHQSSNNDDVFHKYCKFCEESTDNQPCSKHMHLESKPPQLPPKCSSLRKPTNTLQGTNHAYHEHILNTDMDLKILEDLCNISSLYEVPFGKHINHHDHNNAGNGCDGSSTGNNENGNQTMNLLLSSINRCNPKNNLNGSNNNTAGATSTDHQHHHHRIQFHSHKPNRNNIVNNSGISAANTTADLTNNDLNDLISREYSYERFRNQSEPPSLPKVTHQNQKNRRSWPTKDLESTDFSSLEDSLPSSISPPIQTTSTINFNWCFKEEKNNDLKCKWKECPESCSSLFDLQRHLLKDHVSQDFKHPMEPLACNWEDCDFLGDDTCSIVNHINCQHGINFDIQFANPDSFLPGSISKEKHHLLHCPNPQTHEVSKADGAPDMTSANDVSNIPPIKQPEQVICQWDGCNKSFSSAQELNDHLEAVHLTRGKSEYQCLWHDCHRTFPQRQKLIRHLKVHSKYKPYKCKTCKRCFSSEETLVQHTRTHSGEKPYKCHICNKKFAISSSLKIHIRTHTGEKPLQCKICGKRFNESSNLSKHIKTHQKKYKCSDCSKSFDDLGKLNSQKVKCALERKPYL
Procedure, shortened: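 Universal all-10-mer Agilent arrays, fresh or stripped once, were converted to double-stranded form by primer extension. GST-tagged yeast transcription factors from PURExpress in vitro transcription/translation, full-length or DNA-binding domain only, were applied at about 100-200 nM and detected with fluorescent anti-GST. After masliner normalisation, the Universal PBM Analysis Suite scored each ungapped eight-base word together with its reverse complement by E-score.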

Sequence | PBM E-score
ACCAGCAA | 0.26
ACCTTAGG | 0.216
CAGGGTCA | 0.417
GCATCTTA | -0.0867
CCCTTTAG | 0.127
CACCCTCC | 0.326
AGAGGCCC | -0.108
AACCTGTG | 0.207
CTGGTGAA | -0.0889
CACACCTA | -0.0992
CGGAGTAG | -0.149
CCGATAGC | -0.225
ACCCGAAA | 0.328
AATATCCT | 0.00302
ACCCTCGC | 0.267
AAAAGGTT | 0.444
AGCAACAG | -0.195
ACAAGGGG | -0.128
CGAGTAAG | 0.119
GAACCTAA | 0.194
TAACTAGA | 0.227
AGTTATAC | 0.104
CAATTCCG | -0.00437
TACCCTGA | 0.406
AAGTAACC | 0.393

Sequence | PBM E-score
GAACCTCA | 0.189
ACGGTACA | 0.213
ATGGGTTC | 0.116
AACCGCGG | 0.374
ACATACCG | -0.00488
ACCCGTCT | -0.0166
TCGTACCA | 0.149
CTTATATA | 0.27
ATGGCCAG | 0.268
GGGACCCA | 0.198
ATACCTCA | 0.223
CAAGGTCA | 0.386
AGAGGTCC | 0.201
CCACAAAG | 0.34
AACCTCTT | 0.397
CGGTGCTC | 0.123
AGCTGGCG | -0.283
CACGGTTC | -0.13
CTGTAAAC | 0.16
ACAAACTG | -0.16
CGTAACGA | -0.081
AGCCCTGA | -0.131
CGACCTCA | 0.081
GACAGCCA | -0.146
GCCCAACC | -0.0373

Sequence | PBM E-score
GGGTTTAC | 0.316
ATTTAACG | 0.023
AACCTAGT | 0.161
ACGGTTAG | 0.223
AGCCTGAT | -0.177
ACCCTATG | 0.368
AAAGGGGA | -0.127
AGGTACCG | 0.43
ATTGGCAG | -0.219
AATCCTTG | 0.0209
CGTGGAGA | -0.239
AACTAACC | 0.333
CTTCTCCC | -0.213
CCTCGACC | -0.056
AAGTCACA | -0.034
GGAGTTAA | 0.029
CCGCCCAC | 0.0267
GAAAGGTC | 0.294
GCAGATGC | -0.337
ATGACCCG | 0.269
CAATCCAG | -0.0505
ACCAGGGA | -0.00163
CAGCTGTA | -0.203
TGGGTTAA | 0.359
ACCCCTGA | 0.28

Sequence | PBM E-score
CCGAGAAA | 0.187
AACCACCC | 0.353
AGTTACTA | 0.129
CGCTACGA | -0.0679
AACCTGTA | 0.324
GGATCCCC | -0.152
ACGGTTCT | 0.0709
ATGTACCC | 0.216
GAGCTAGC | -0.179
GAGCTGAC | 0.122
CGGTACCG | 0.38
ACCCCAAA | 0.337
CACCGCGG | 0.176
CCAACCAC | 0.256
ACCCAGCA | 0.0307
AATGTCGT | -0.0154
TACCCAGA | 0.265
CCGGTTAA | 0.261
TAAGTTCA | 0.0427
AGGGTGGG | 0.334
AACCTCCA | 0.0742
CGGGTCAA | 0.163
CGAGCTAA | -0.031
GCCAGGGC | -0.128
ACCCTGAT | 0.344

Sequence | PBM E-score
GGTTATAC | 0.461
ACTCTTGA | -0.00751
CGCTGCGC | -0.373
ACTCGCAA | 0.0584
ACCCTTAA | 0.443
TATTAGGA | 0.0916
AATAACCG | 0.421
GGGGGTCA | -0.132
ACCCCGGG | 0.34
ATAACCTG | 0.412
ACCCTTAG | 0.432
ACCTTTAG | 0.348
GGTAACTA | 0.313
TCCATTAA | 0.13
CATCTTTC | -0.0278
GTTGTATA | 0.117
CAGGGTTC | 0.214
AGGGGTAA | 0.272
ACTGCTTC | -0.175
GCCGGTCA | 0.0353
GCGGGTAA | 0.106
CACAACCA | 0.343
ATGGTTCC | 0.21
ACCCAAAG | 0.271
ATATCTGG | -0.138

Sequence | PBM E-score
CGGGATCC | -0.0153
GTGCTGTA | -0.06
GAATAACC | 0.438
CCAAGTTA | 0.0627
CTCCTTTC | -0.0488
AAATACCG | 0.162
AACTACCG | 0.179
TTATATAA | 0.331
ACTCATGA | -0.0211
AAAACCGT | 0.173
ACACAATC | 0.00143
ACCCGAAT | 0.254
ACTGTTCT | -0.0178
GCCTTGAA | 0.0337
TACAAGTA | 0.0103
CCCCTCGA | 0.169
GCAGTAAA | 0.104
AAACGCCG | -0.159
AATGGTTA | 0.413
AAAAAGGA | 0.15
ACCTCAAA | 0.326
CAACCCCC | -0.212
CGCCCTAG | -0.00248
CCCCCTGC | -0.372
GCGGGTTA | 0.366

Sequence | PBM E-score
CCCCACCC | 0.357
ATTGGGAG | -0.0694
TAACCCCA | 0.424
CCCCCTCG | -0.135
CGGTACCC | 0.414
AGTAACCA | 0.387
CCTTTCTA | 0.121
CAGGGGAG | -0.0274
AAGACCAC | 0.0451
CGTTACCA | 0.31
CTCGCTTA | -0.0929
ACAAACCC | 0.0973
GCGGTAGC | 0.0107
AAGGTAGA | 0.106
GTGGGTAA | 0.0319
AAATGGGA | -0.0864
CACCCTGC | 0.331
TGTACCAA | 0.0671
CCAGTTTA | 0.073
CGTGAGGA | -0.201
GGTTAGGA | 0.296
AAGGTTCG | -0.0644
CCAACAGG | 0.0645
GTCTGGTA | 0.146
GACCCGGA | 0.118
